A selection: hits, their analogues and other compounds. The true share with any hit is near 3.4%.
HTT ATP protect: cytoprotection in Huntington HTT-Q103 PC12 cell model | Potency, µM (series often up to 56.4 µM), for inactives: cytoprotection (ATP increase), usual class: activators | PC12 HTT-Q103 induced, cytoprotection, ATP luminescence, 40 h | 230,000 compounds, 0.14% hits; also: potency is read from the fitted curve at half-maximal effect; % of control where 0% means no effect; nearly all actives have a fitted effect of over 45% in size
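PC12 cells stably carrying ecdysone-inducible Htt exon 1 (Q103)–GFP were induced with 100 nM tebufenozide (final) alongside library compounds in a dose series. Cytoprotection was scored as retained ATP by ATPlite luminescence.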
NPSR antag: antagonists of human neuropeptide S receptor cAMP signaling; Potency, µM (doses to about 38.3 µM), for the others: top-dose activity change, negative = inhibition, most hits filed as inhibitors; AID 1461; 220,000 compounds, 1% hits; Q6W5P4; CHO-NPSR cells, cAMP TR-FRET, antagonist mode; also: potency is read from the fitted curve at half-maximal effect; % is scaled to controls: 0 for no effect and ±100 for the full control effect; nearly all actives have a fitted effect of over 50% in size
Target sequence (Q6W5P4 whole entry, looked up): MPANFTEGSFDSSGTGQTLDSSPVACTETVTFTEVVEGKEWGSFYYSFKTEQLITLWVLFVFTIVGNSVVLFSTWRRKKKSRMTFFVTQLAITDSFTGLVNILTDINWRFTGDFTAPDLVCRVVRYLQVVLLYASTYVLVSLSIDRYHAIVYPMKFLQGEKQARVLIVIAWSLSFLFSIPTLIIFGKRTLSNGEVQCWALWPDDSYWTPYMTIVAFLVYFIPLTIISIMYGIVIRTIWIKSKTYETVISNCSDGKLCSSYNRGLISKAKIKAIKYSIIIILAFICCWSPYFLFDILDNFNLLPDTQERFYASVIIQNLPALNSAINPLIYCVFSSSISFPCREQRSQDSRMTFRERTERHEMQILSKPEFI
PNC assembly inh: blocks assembly of the perinucleolar compartment | PC3M PTB-GFP, PNC prevalence imaging, 16 h; active compounds read low | activity change (PNC), negative = inhibition, % at 10 µM | 140,000 compounds, 3.1% hits | AID 2417;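 active = readout at or below -70, meaning at least 70% loss of cells showing the perinucleolar compartment, a nuclear body marking cancer cells; inconclusive = readout between -30 and a set limit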;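 also: plate controls were DMSO wells for no effect and camptothecin positive control wells for full effect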
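Compounds are pinned in duplicate onto adhered PC3M cells stably expressing GFP-tagged PTB and incubated 16 h at 37 C. Cells are then fixed, nuclei stained with Hoechst, and PNC-positive cells counted.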
HttQ103 aggreg: reduces HttQ103-GFP aggregates in PC12 cells | PC12 HttQ103-GFP aggregates, Acumen cytometry, 40 h | Potency, µM (titrated, usually from 46.1 µM), inactives show at the top dose activity change, negative = inhibition, hits mostly inhibitors | 220,000 compounds, 1.1% hits | AID 1688; also: potency is read from the fitted curve at half-maximal effect; % is scaled to controls: 0 for no effect and ±100 for the full control effect; nearly all actives have a fitted effect of over 60% in size
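Ecdysone-promoter PC12 model expressing HTT exon 1 Q103 fused to GFP, induced by tebufenozide at 100 nM final. Compounds titrated; aggregates sized 1–25 µm scored on a 488 nm laser cytometer.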
IMPase Li inh: cell-permeable IMPase inhibitors with lithium potentiation; CHO-M1 cells, IP1 TR-FRET (IP-One), carbachol + lithium; AID 1457; 210,000 compounds, 0.35% hits; Potency, µM (doses to about 59.4 µM), without a hit: at the highest dose activity, negative = IMPase inhibition, actives largely listed as inhibitors;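 also: IP1 builds up when IMPase is blocked and the TR-FRET signal falls; potency is read from the fitted curve at half-maximal effect; plate controls were basal vehicle for no effect and high inhibitor control for full effect; nearly all actives have a fitted effect of over 50% in size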
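IP1 accumulation measured by competitive TR-FRET in lysed CHO-M1 cells after 30 min compound exposure at 37C, with a small lithium addition to potentiate weak responses. Hill-equation AC50 from ratio and donor-channel data.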
IMPase inh: membrane-permeable compound that blocks inositol monophosphatase; P97697; CHO-M1 cells, IP1 accumulation, HTRF TR-FRET ratio; inhibition (IP1 accumulation), % at 46.1 µM; 120,000 tested, under 10 active; AID 901; active = well fitted curve in the direction sought with a large enough effect in the signal ratio, not every such curve was filed as active; inconclusive = small, poorly fitted or top-dose-only effect, or a change in a side signal; inactive = no such curve, though single readings can be large or run the other way; the % refers to the signal ratio;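 also: cells stimulated with carbachol in lithium chloride buffer; plate controls were DMSO basal wells for no effect and reference inhibitor wells for full effect; higher means more IMPase inhibition seen as more IP1 and lower FRET ratio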
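Cellular IMPase inhibition is scored as a rise in cytosolic IP1, detected by competitive TR-FRET between d2-labelled IP1 and a europium anti-IP1 antibody. M1-expressing CHO cells were stimulated with carbachol for 30 min at 37C, with lithium (50 mM LiCl) present in the buffer.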
* hit, by the source's call; ? = inconclusive; . = no result shown; [ ] = another dose, or the depositor's remark. Unless noted, calls follow the shape of the dose curve; as a rule, active = well fitted curve in the direction sought with a large enough effect; inconclusive = small, poorly fitted or top-dose-only effect, or another doubt; inactive = no such curve, though single readings can be large; an effect the other way counts as inactive or inconclusive.

SMILES | HTT ATP protect | NPSR antag | PNC assembly inh | HttQ103 aggreg | IMPase Li inh | IMPase inh
O=S(=O)(/N=C(/Nc1ccc(F)cc1F)c1ccccc1)c1ccc(Br)cc1 | 30%[10 µM] | -8%[46.1 µM] | -99* | -10% | -5% | -4
CC(=O)c1c(C)nc2ccc(Br)cc2c1C(=O)O | -5% | -11%[46.1 µM] | -19 | ? | 1µM* | ?
COc1cc(S(=O)(=O)NCc2ccccn2)c(OC)cc1Cl | 8%[10 µM] | -2%[46.1 µM] | 180 | -1% | 2% | 4
Cc1ccc(-n2cc(CN3CCC(O)(c4ccccn4)CC3)c(-c3ccc(F)cc3)n2)cc1 | -18%[10 µM] | 10% | . | -4%[9.22 µM] | 11% | .
COc1ccc(CCNC(=O)CC2SC(N)=NC2=O)cc1OC (stereo not drawn) | . | 12% | . | . | -3% | .
Cc1cc(-n2c(C)cc(C(=O)CN3C(=O)NC4(CCCC4)C3=O)c2C)no1 | 0%[10 µM] | -9%[46.1 µM] | -117* | 6% | -4% | 11
COC(=O)[C@@]1(Cc2ccc(OC)cc2)[C@H]2c3cc(C(=O)N(C)C)n(Cc4ccc(C(F)(F)F)nc4)c3C[C@H]2CN1C(=O)c1ccccc1 | -62% | . | . | . | 7% | .
O=[N+]([O-])c1cccc(-c2csc(N/N=C/c3cccc(O)c3)n2)c1 | -58% | -10% | . | ? | 7% | .
O=C(NC(=S)Nc1ccc(O)cc1)c1ccccc1Cl | -11%[10 µM] | -15% | . | -9%[9.22 µM] | 12% | .
CCOc1ccc(C(=O)NC(=S)Nc2ccc(N3CCC(C)CC3)cc2)cc1[N+](=O)[O-] | 24%[10 µM] | -7% | -119* | 11% | 11% | 4
c1cnc(N2CC[N+]3(CCCC3)CC2)nc1 | 0%[0.074 µM] | -2%[46.1 µM] | 42 | -7% | 19%[38.3 µM] | ?
CC1(C)CC(NC(=O)C23CCC(C)(/C(=N/O)C2)C3(C)C)CC(C)(C)N1 (stereo not drawn) | 3% | -3%[7.67 µM] | -118* | 18% | -9%[38.3 µM] | 1
Nc1nc2ncc(C(=O)c3cc(Cl)cc(Cl)c3O)cc2s1 | -6%[10 µM] | 16% | . | 14%[9.22 µM] | . | .
O=C(OCCN1C(=O)c2cccc3c(N4CCOCC4)ccc(c23)C1=O)c1ccccc1Cl | . | -48% | ? | -23% | 10% | .
CCNc1ncc2nc(-c3ccc(Cl)cc3)c(=O)n(Cc3ccc(F)cc3)c2n1 | 5% | . | . | . | 2µM* | .
O=C(Nc1ccccc1)N1CCCc2ccccc21 | -17%[10 µM] | -3%[46.1 µM] | -100* | -8% | 6% | -6
CCCCCCOC(=O)C[N+](C)(C)CCOC1CC2CCC1(C)C2(C)C (stereo not drawn) | -67%[10 µM] | ? | 19 | 6.3µM* | 36%[38.3 µM] | -4[1.84 µM]
N#Cc1ccccc1-c1ccc2ncnc(NCCN3CCOCC3)c2c1 | -14% | . | . | . | -2% | .
NC(=O)C1(N2CCCCC2)CCN(CCCC(=O)c2ccc(F)cc2)CC1 | 18% | . | . | 8% | . | .
CCOc1ccc(C(=O)Nc2c(C(=O)c3ccc(OC)cc3)oc3ccccc23)cc1 | . | . | . | . | . | 11
COc1ccccc1CCn1c(=O)c(-c2ccc(F)cc2)nc2cncnc21 | ? | . | . | . | 24% | .
O=C(/C=C/c1ccco1)Oc1cc(Br)cc(/C=N/NC(=O)c2ccccc2O)c1 | -78%[10 µM] | -24% | 0 | 2.2µM* | 17% | -1
CCOC(=O)CSc1nsc(SCC(=O)OCC)c1C#N | -9%[10 µM] | 9%[46.1 µM] | -100* | -3% | 1% | 12
COc1ccc(C(=O)c2sc3nc(C)cc(-c4cccs4)c3c2N)cc1OC | -12%[10 µM] | -28% | -82* | -29% | 7% | .
CC(=O)Nc1ncc([N+](=O)[O-])s1 | 24% | . | . | 12% | . | .
N#Cc1c(-c2ccco2)nc(SCc2ccc(F)cc2)[nH]c1=O | -13% | 7.9µM* | -13 | -28% | 13µM* | ?
Cc1cc2n(n1)SC(Nc1cc(Cl)ccc1Cl)N2 (stereo not drawn) | 5%[10 µM] | 3%[46.1 µM] | -100* | 2% | 4% | 0

Screens: PubChem, National Center for Advancing Translational Sciences (NCATS)
